# Assay results: the supplement of paper PMC3414501
# Structures can show the parent of a compound that is named as a salt.
# How the values were obtained:
# [1] = system: S. cerevisiae SK1 pCDA2-eGFP (USY613), sporulating; assay: CDA2-GFP sporulation assay sensitivity score (z-score vs DMSO controls); higher = stronger inhibition of sporulation, active = hit call of the paper;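 note: active if sensitivity score above 5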
# [2] = system: S. cerevisiae NKY1551 his4x/his4B, sporulating; assay: HIS4 meiotic recombination assay sensitivity score (z-score vs DMSO controls); higher = stronger inhibition of sporulation/recombination, active = hit call of the paper;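 note: active if sensitivity score above 5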
# [3] = system: S. cerevisiae AD1-9 (efflux-pump deficient), vegetative growth in YPD; assay: growth sensitivity score (doubling time z-score vs DMSO controls); higher = slower growth, strongly negative scores also mark growth inhibition (complete suppression), active = hit call of the paper
# Outline: (§1)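 Yeast (Saccharomyces cerevisiae BY4741 and AD1-9) was grown in rich medium in microtiter plates from a starting OD600 of 0.065, with optical density read every 15 min over 24 hours. The growth sensitivity score was the difference between compound and solvent-only means, divided by the solvent-only standard deviation. Every experiment had eight solvent-only wells.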
# [4] = system: S. cerevisiae BY4741 (wild-type), vegetative growth in YPD; assay: as above
# Outline: as §1
Compound,CDA2-GFP sporulation assay sensitivity score [1],HIS4 meiotic recombination assay sensitivity score [2],growth sensitivity score [3],growth sensitivity score [4]
"O=c1ncc(F)c[nH]1 [5-Fluoro-2-Pyrimidone] (stock concentration (mM, diluted 1:100): 10)",0.54 (inactive),-0.02 (inactive),-0.92 (inactive),-2.08
"Oc1ccc(/C=C/c2cc(O)cc(O)c2)cc1 [Resveratrol] (stock concentration (mM, diluted 1:100): 10)",5.86 (inactive),1.16 (inactive),-0.99 (inactive),-0.21 (inactive)
"CN[C@H]1CC[C@@H](c2ccc(Cl)c(Cl)c2)c2ccccc21 [Sertraline] (stock concentration (mM, diluted 1:100): 9)",-0.26 (inactive),-0.61 (inactive),–,–
"COCC1=C(C(=O)OC(C)OC(=O)OC(C)C)N2C(=O)[C@@H](NC(=O)/C(=N\OC)c3csc(N)n3)[C@H]2SC1 (stereo partly drawn) [Cefpodoxime proxetil] (stock concentration (mM, diluted 1:100): 7.7)",-0.83 (inactive),-1.5 (inactive),-0.15 (inactive),-1.13 (inactive)
"CO[C@H]1O[C@@H]2O[C@@]3(C)CC[C@H]4[C@H](C)CC[C@@H]([C@H]1C)[C@@]24OO3 [Artemether] (stock concentration (mM, diluted 1:100): 10)",7.92 (inactive),-0.64 (inactive),9.66 (active),17.6 (active)
"Nc1nc2ccc(OC(F)(F)F)cc2s1 [Riluzole] (stock concentration (mM, diluted 1:100): 9.9)",16.9 (active),6.83 (active),15.4 (active),5.49 (active)
"Nc1nc(Cl)nc2c1ncn2[C@@H]1O[C@H](CO)[C@@H](O)[C@H]1O [2-Chloroadenosine] (stock concentration (mM, diluted 1:100): 10)",-0.44 (inactive),-0.54 (inactive),-1.1 (inactive),-1.07 (inactive)
"CCCc1c(OCCCCc2nnn[nH]2)ccc(C(C)=O)c1O (stock concentration (mM, diluted 1:100): 10)",-1.99 (inactive),-2.23 (inactive),5.49 (active),1.14 (inactive)
"c1ccc(-c2ccc(C(c3ccccc3)n3ccnc3)cc2)cc1 (stereo not drawn) [Bifonazole] (stock concentration (mM, diluted 1:100): 10)",0.04 (inactive),-0.93 (inactive),–,–
"COc1nc(C)nc(Cl)c1NC1=NCCN1 [Moxonidine hydrochloride] (stock concentration (mM, diluted 1:100): 9.2)",0.6 (inactive),-0.58 (inactive),-1.22 (inactive),0.19 (inactive)
"CN(CCO)CC(O)Cn1cnc2c1c(=O)n(C)c(=O)n2C (stereo not drawn) [Xanthinol nicotinate] (stock concentration (mM, diluted 1:100): 10)",2.12 (inactive),-0.61 (inactive),0.36 (inactive),-1.14 (inactive)
"CN(C)CC[C@@H](c1ccc(Br)cc1)c1ccccn1 [Dexbrompheniramine maleate] (stock concentration (mM, diluted 1:100): 7.3)",-1.63 (inactive),7.19 (active),-0.16 (inactive),-1.48 (inactive)
"O=C1CC[C@@H](C(=O)N2CSC[C@H]2C(=O)O)N1 [Pidotimod] (stock concentration (mM, diluted 1:100): 10)",0.46 (inactive),-0.31 (inactive),0.59 (inactive),-1.4 (inactive)
"C[C@@H]1CN(CCCn2c3ccccc3c3ccccc32)C[C@H](C)N1 [Rimcazole] (stock concentration (mM, diluted 1:100): 10.1)",14.4 (active),-2.16 (inactive),20.3 (active),89.4 (active)
"CCOC(=O)OC(C)OC1=C(C(=O)Nc2ccccn2)N(C)S(=O)(=O)c2ccccc21 (stereo not drawn) [Ampiroxicam] (stock concentration (mM, diluted 1:100): 10)",3.3 (inactive),1.18 (inactive),-0.54 (inactive),-0.19 (inactive)
"CN(C)CCOC(C)(c1ccccc1)c1ccccn1 (stereo not drawn) [Doxylamine succinate] (stock concentration (mM, diluted 1:100): 10)",-0.3 (inactive),1.01 (inactive),-0.68 (inactive),1.39 (inactive)
"CC(C)C[C@H](NC(=O)[C@@H](O)[C@H](N)Cc1ccccc1)C(=O)O [Bestatin] (stock concentration (mM, diluted 1:100): 10)",-0.06 (inactive),-1.06 (inactive),-1.24 (inactive),-1.14 (inactive)

Compound,CDA2-GFP sporulation assay sensitivity score [1],HIS4 meiotic recombination assay sensitivity score [2],growth sensitivity score [3],growth sensitivity score [4]
"CC#C[C@]1(O)CC[C@H]2[C@@H]3CCC4=CC(=O)CCC4=C3[C@@H](c3ccc(N(C)C)cc3)C[C@@]21C [Mifepristone] (stock concentration (mM, diluted 1:100): 10)",9.91 (inactive),2.99 (inactive),172 (active),-2.51
"O=C(O)CCNC(=O)c1ccc(/N=N/c2ccc(O)c(C(=O)O)c2)cc1 [Balsalazide] (stock concentration (mM, diluted 1:100): 10)",1.1 (inactive),-1.14 (inactive),-1.86 (inactive),-1.09 (inactive)
"CC(c1cc2ccccc2s1)N(O)C(N)=O (stereo not drawn) [Zileuton] (stock concentration (mM, diluted 1:100): 10)",-0.22 (inactive),-2.31 (inactive),0.45 (inactive),-0.81 (inactive)
"C[C@]12CC[C@@H]3c4ccc(OS(=O)(=O)O)cc4CC[C@H]3[C@@H]1CCC2=O (stock concentration (mM, diluted 1:100): 10)",4.09 (inactive),1.4 (inactive),0.01 (inactive),-0.87 (inactive)
"CC(C)C[C@H](NC(=O)[C@@H](COC(C)(C)C)NC(=O)[C@H](Cc1ccc(O)cc1)NC(=O)[C@H](CO)NC(=O)[C@H](Cc1c[nH]c2ccccc12)NC(=O)[C@H](Cc1cnc[nH]1)NC(=O)[C@@H]1CCC(=O)N1)C(=O)N[C@@H](CCCNC(=N)N)C(=O)N1CCC[C@H]1C(=O)NNC(N)=O [Goserelin acetate] (stock concentration (mM, diluted 1:100): 9.6)",0.53 (inactive),-1.25 (inactive),0.11 (inactive),-0.77 (inactive)
"CN1CCN(C2=Nc3cc(F)ccc3Cc3ccccc32)CC1 [Fluperlapine] (stock concentration (mM, diluted 1:100): 10)",17.9 (active),-1.76 (inactive),2.12 (active),0.57 (inactive)
"CN(CCOc1ccc(CC2SC(=O)NC2=O)cc1)c1ccccn1 (stereo not drawn) [Rosiglitazone maleate] (stock concentration (mM, diluted 1:100): 7.6)",1.38 (inactive),0.95 (inactive),2.19 (active),1.82 (inactive)
"COc1cccc2c1C(=O)c1c(O)c3c(c(O)c1C2=O)C[C@@](O)(C(=O)CO)C[C@@H]3O[C@H]1C[C@H](N)[C@H](O)[C@H](C)O1 [Doxorubicin hydrochloride] (stock concentration (mM, diluted 1:100): 9.4)",0.3 (inactive),-0.73 (inactive),83.6 (active),51 (active)
"CN(C)CCC=C1c2ccccc2COc2ccccc21 [Doxepin] (stock concentration (mM, diluted 1:100): 10)",18.2 (active),3.87 (inactive),5.43 (active),1.16 (inactive)
"CC1CNc2c(cccc2S(=O)(=O)N[C@@H](CCCNC(=N)N)C(=O)N2CC[C@@H](C)C[C@@H]2C(=O)O)C1 (stereo partly drawn) [Argatroban] (stock concentration (mM, diluted 1:100): 10.1)",-1.04 (inactive),0.32 (inactive),-2.07,-0.6 (inactive)
"O=C(NCCO[N+](=O)[O-])c1cccnc1 [Nicorandil] (stock concentration (mM, diluted 1:100): 10)",-0.11 (inactive),0.03 (inactive),-1.47 (inactive),-2.59
"C=CCc1ccc(O)c(-c2ccc(O)c(CC=C)c2)c1 [Honokiol] (stock concentration (mM, diluted 1:100): 10.1)",0.56 (inactive),-1.68 (inactive),–,–
"O=C1N(c2ccccc2)c2ccccc2C1(Cc1ccncc1)Cc1ccncc1 (stock concentration (mM, diluted 1:100): 10)",0.26 (inactive),0.8 (inactive),8.78 (active),1.8 (inactive)
"Nc1ccc(O)c(C(=O)O)c1 [Mesalamine] (stock concentration (mM, diluted 1:100): 10)",-1.48 (inactive),-2.13 (inactive),-2.51,-0.33 (inactive)
"CC(=O)CCCCn1cnc2c1c(=O)n(C)c(=O)n2C [Lomifylline] (stock concentration (mM, diluted 1:100): 10)",-2.21 (inactive),-1.26 (inactive),-0.96 (inactive),0.79 (inactive)
"COc1cc2nc(N(C)CCCNC(=O)C3CCCO3)nc(N)c2cc1OC (stereo not drawn) [Alfuzosin] (stock concentration (mM, diluted 1:100): 10)",0.06 (inactive),-0.29 (inactive),-1.12 (inactive),-0.26 (inactive)
"CCCCCNC(=N)N/N=C/c1c[nH]c2ccc(OC)cc12 [Tegaserod maleate] (stock concentration (mM, diluted 1:100): 7.2)",-3.28 (inactive),-0.84 (inactive),–,–
